Laboratory results reported in PubChem BioAssay (NCI).
This is part of a sample that, as a whole, favours compounds with a hit. Of some 79,000 tested, about 15% had one in any assay. Activity calls are given as the source filed them. No stated cut-off is given here; in the data, active means growth inhibition above about 70%; inactive means the rest.

assay: NCI Yeast Anticancer Drug Screen. Data for the sgs1 mgt1 strain (AID 161);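 further: 0% = growth of cultures given vehicle only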; conditions: S. cerevisiae sgs1 mgt1 strain, at 50.0 µM, stronger effect = higher value
Method: Growth inhibition of yeast strains with defined genetic alterations is measured as a screen for potential anti-cancer activity. Selected strains with alterations in DNA damage repair or cell cycle control were exposed to compounds and growth inhibition was measured relative to vehicle treated controls. The strain used in this assay is sgs1 mgt1

**Q.** With `CCc1cccc(Nc2ccccc2C(=O)O)c1` as the compound, how does the growth inhibition read?
**A.** 29.8% (inactive)

**Q.** For `Fc1ccc(-c2cc(-c3cc(-c4ccc(F)cc4)n[nH]3)[nH]n2)cc1`, which growth inhibition is on record?
**A.** 25.9% (inactive)

**Q.** Which growth inhibition does the source give for `CCCCN(CCCC)C(=O)OCC` here?
**A.** 6.35% (inactive)

**Q.** For `O=C1c2ccccc2OC(Cl)(c2ccccc2)C1Cl` (stereo not given), which growth inhibition is on record?
**A.** -7.5% (inactive)

**Q.** For `O=C(Cl)N(C1CCCCC1)C1CCCCC1`, which growth inhibition is on record?
**A.** -1.5% (inactive)

**Q.** For `COc1cc(-c2oc3c(OC)c(OC)cc(O)c3c(=O)c2OC)ccc1O`, which growth inhibition is on record?
**A.** -8.7% (inactive)

**Q.** With `CC(=O)NNc1nc(C)c(C(/C=C/c2ccccc2O)=N/NC(=O)c2ccncc2)s1` as the compound, how does the growth inhibition read?
**A.** 16.1% (inactive)

**Q.** For `NC(=O)Cn1c(=O)[nH]c(=O)c2[nH]cnc21`, which growth inhibition is on record?
**A.** -10.3% (inactive)

**Q.** With `O=c1[nH]c2ccccc2c(O)c1/C=N/C(=S)NCc1ccccc1` as the compound, how does the growth inhibition read?
**A.** 3.95% (inactive)

**Q.** Which growth inhibition does the source give for `CCC(C)C1CCCCC1` (stereo not given) here?
**A.** -3.35% (inactive)

**Q.** For `O=C(O)c1c(O)ccc(O)c1C(=O)O`, which growth inhibition is on record?
**A.** -29.7% (inactive)

**Q.** For `Nc1cccc(SC2CC(=O)N(c3ccc4c(c3)OCO4)C2=O)c1` (stereo not given), which growth inhibition is on record?
**A.** 91.5% (active)

**Q.** For `CCOCC(=O)N[C@H]1CCc2cc(OC)c(OC)c(OC)c2-c2ccc(OC)c(=O)cc21`, which growth inhibition is on record?
**A.** 22.4% (inactive)

**Q.** With `O=C(Nc1ccccc1Br)c1ccc(F)cc1` as the compound, how does the growth inhibition read?
**A.** -11.3% (inactive)

**Q.** Which growth inhibition does the source give for `O=C(Oc1ccc(Cl)cc1)c1ccccc1` here?
**A.** -1.65% (inactive)

**Q.** Which growth inhibition does the source give for `CCC(C)C/C(C)=N\NC(N)=O` (stereo not given) here?
**A.** 3.1% (inactive)

**Q.** Which growth inhibition does the source give for `O=C(NC(CO)C(=O)O)c1ccccc1` (stereo not given) here?
**A.** -14.5% (inactive)

**Q.** For `CC(C(=O)c1ccccc1)C(O)(C(F)(F)F)C(F)(F)F` (stereo not given), which growth inhibition is on record?
**A.** 4.25% (inactive)

**Q.** For `CN(C)CCCc1cccc2[nH]c3c(c12)CN(C)CC3`, which growth inhibition is on record?
**A.** 23.6% (inactive)

**Q.** For `O=C1OC(/C=C/c2ccccc2)=NC/1=C\c1ccccc1O`, which growth inhibition is on record?
**A.** 20% (inactive)

**Q.** For `COc1ccc(-c2nnc3cc(C)n4nnnc4n23)cc1OC`, which growth inhibition is on record?
**A.** 13.7% (inactive)

**Q.** For `CC1=C(C(=O)Nc2ccccc2C)C(c2ccc(C3C(C(=O)Nc4ccccc4C)=CNC=C3C(=O)Nc3ccccc3C)cc2)C(C(=O)Nc2ccccc2C)=C(C)N1`, which growth inhibition is on record?
**A.** 28.9% (inactive)

**Q.** With `CCc1cc(-c2ccc(OC)cc2)c(C#N)c(=S)n1C1OC(CO)C(O)C(O)C1O` (stereo not given) as the compound, how does the growth inhibition read?
**A.** 6.4% (inactive)

**Q.** For `COc1ccc(-c2nnc(CCCCCCCCc3nnc(-c4ccc(OC)cc4)n3N)n2N)cc1`, which growth inhibition is on record?
**A.** -9.45% (inactive)

**Q.** For `CCC(CC)C1CC[N-]CC1.CCC(CC)C1CC[N-]CC1.CCC(CC)C1CC[N-]CC1.CCC(CC)C1CC[N-]CC1.N#C[S-].N#C[S-].[Co]`, which growth inhibition is on record?
**A.** 3.1% (inactive)

**Q.** For `O=C(O)c1ccc(C(=O)c2ccccc2)c(C(=O)O)c1`, which growth inhibition is on record?
**A.** -19.3% (inactive)

**Q.** For `O=C(Oc1c(Cl)cc(Cl)cc1C=Nc1ccc(Cl)cc1)c1ccccc1`, which growth inhibition is on record?
**A.** 88.7% (active)

**Q.** With `CCCCCCCCC1CCC(=O)O1` (stereo not given) as the compound, how does the growth inhibition read?
**A.** 16.7% (inactive)

**Q.** With `COc1cc2c(cc1OC)C(=O)C1(C2)[C@H](c2ccccc2)C2C(=O)c3cc(OC)c(OC)cc3C2[C@H]1c1ccccc1` (stereo not given in full) as the compound, how does the growth inhibition read?
**A.** 29.9% (inactive)

**Q.** Which growth inhibition does the source give for `C[N+](C)(C)CCCCCc1c2nc(c(CCCCC[N+](C)(C)C)c3ccc([nH]3)c(CCCCC[N+](C)(C)C)c3ccc([nH]3)c(CCCCC[N+](C)(C)C)c3nc1C=C3)C=C2` here?
**A.** 10% (inactive)

**Q.** Which growth inhibition does the source give for `CC1(C)OC(=O)C(=Cc2cccc3ccc4ccccc4c23)C(=O)O1` here?
**A.** 8.9% (inactive)

**Q.** For `CCCCC(CC)(CC(=O)O)CC(=O)O`, which growth inhibition is on record?
**A.** 12.3% (inactive)

**Q.** For `CC(O)CNC(=O)Nc1ccccc1` (stereo not given), which growth inhibition is on record?
**A.** -9.8% (inactive)

**Q.** Which growth inhibition does the source give for `NCCNC(=O)Cc1cccc2ccccc12` here?
**A.** -5.15% (inactive)

**Q.** With `CC(C)(C)C(C(N)=O)C(C)(C)C` as the compound, how does the growth inhibition read?
**A.** -6.1% (inactive)

**Q.** Which growth inhibition does the source give for `O=C(c1ccccc1)C(C(c1ccc(Cl)cc1)N1CCOCC1)N1CCOCC1` (stereo not given) here?
**A.** 16.8% (inactive)

**Q.** Which growth inhibition does the source give for `Nc1nnc(-c2cccc(-c3nnc(N)o3)c2)o1` here?
**A.** -9.8% (inactive)

**Q.** With `Cc1cccc(C(O)c2ccccn2)c1O` (stereo not given) as the compound, how does the growth inhibition read?
**A.** -6.8% (inactive)

**Q.** With `O=[N+]1C=CC(=NN=c2ccn([O-])cc2)C=C1` as the compound, how does the growth inhibition read?
**A.** 8.65% (inactive)

**Q.** With `O=C(c1ccccc1O)N1CCCCC1` as the compound, how does the growth inhibition read?
**A.** 12.5% (inactive)
